The campaign covered roughly 360,000 compounds. About 11,000 (3.1%) were called active. Roughly 2% stayed inconclusive and do not appear here. The full list was thinned out, with actives kept by preference. Unmarked numbers belong to inactive results. Rule as the data show it: active = fluorescence intensity above about 16000; inconclusive = no clear call, values can overlap the other calls; inactive = below that.
test: counter-screen for toxin protease inhibitors: compound fluorescence, primary screen, artefact control for toxin protease inhibitor project, biochemical, multiplex microsphere, HTS (AID 624483); conditions: compound autofluorescence counterscreen, microsphere flow cytometry; active compounds read high

Row | Structure (SMILES) | fluorescence intensity
1 | CS(=O)(=O)N1CCN(C(=O)c2cc3ccccc3oc2=O)CC1 | 20900 (active)
2 | COc1ccc(NS(=O)(=O)c2cccc(C(=O)NCCc3ccc(S(N)(=O)=O)cc3)c2)cc1 | 8740
3 | O=C(/C=C/c1ccc(Cl)cc1)N1CCN(c2ccccc2[N+](=O)[O-])CC1 | 2480
4 | CCn1c(SCC(=O)Nc2ccc(Br)cc2)nc2sc3c(c2c1=O)CCN(C)C3 | 5890
5 | O=C(COC(=O)/C=C/c1ccc(OC(F)F)cc1)NC1CCCCC1 | 5950
6 | CCCCCn1nnnc1C1c2ccccc2C(=O)N1Cc1ccco1 (configuration not stated) | 6010
7 | C#Cc1ccc(NC(=O)C2(C)CCN2C(=O)Cc2ccc(-c3ccccc3)cc2)cc1 (configuration not stated) | 3720
8 | O=C(CNS(=O)(=O)c1ccccc1)N1CCN(C(=O)c2ccco2)CC1 | 5790
9 | Cc1ccc(SCc2cc(=O)[nH]c(N3CCCCC3)n2)cc1 | 4420
10 | COc1ccc(C)cc1S(=O)(=O)NC1CCCCC1 | 20200 (active)
11 | CNc1cncc(-c2ccc(NS(C)(=O)=O)cc2)n1 | 3500
12 | O=S(=O)(c1ccc(Cl)cc1)N1CCCN(c2ccc(C(F)(F)F)cn2)CC1 | 6060
13 | Cc1ccc(S(=O)(=O)N(c2cccc(C)c2)C2CCS(=O)(=O)C2)cc1 (configuration not stated) | 21200 (active)
14 | CCCOc1ccc(F)cc1-c1cc(C(=O)Nc2ccc(F)cc2)[nH]n1 | 3520
15 | CSc1nnc(-c2ccncc2)n1CCCN1CCCC1=O | 16700 (active)
16 | O=C(NCc1ccccc1Cl)C1CCCO1 (configuration not stated) | 4090
17 | O=C1c2ccccc2-c2ncnc3c(N4CCOCC4)cc(N4CCOCC4)c1c23 | 4380
18 | COCC(C)n1c(SCC(=O)NC2CCCCC2C)nc2ccccc2c1=O (configuration not stated) | 2940
19 | COC(=O)c1ccc(OC(=O)c2cnccn2)cc1 | 4650
20 | COc1ccc(NC(=O)C2=C(C)NC(=O)NC2c2ccccc2[N+](=O)[O-])cc1 (configuration not stated) | 4060
21 | c1ccc(C2CNCc3c2ccc2ccccc32)cc1 (configuration not stated) | 10400
22 | CCc1cc(=O)oc2cc(C)cc(OC(C)C(=O)O)c12 (configuration not stated) | 22000 (active)
23 | Nc1ccc(SCCN2C(=O)c3ccccc3C2=O)cc1 | 19900 (active)
24 | CCOc1ccc(NC(=O)N(CC(C)C)CC(C)C)cc1 | 20300 (active)
25 | COc1cc(OC)cc(-c2nc3nc(C)c(CCC(=O)NCc4ccco4)c(C)n3n2)c1 | 21000 (active)

Row | Structure (SMILES) | fluorescence intensity
26 | S=C(NCCCc1cnc[nH]1)NCCCN(Cc1ccc(Cl)c(Cl)c1)c1ccc(Br)cn1 | 3910
27 | O=C(NCc1ccccc1Cl)C1CCN(S(=O)(=O)c2cccc3nonc23)CC1 | 3550
28 | COc1ccc(C)c(Cn2c(-c3nonc3N)nc3ccccc32)c1 | 8560
29 | COc1ccc(CN(C(=O)c2cccs2)c2nccs2)cc1OC | 3950
30 | COc1ccc(S(=O)(=O)n2cnc3ccccc32)c(C)c1 | 3080
31 | COC(=O)C1=C(C(=O)c2ccc(C)cc2)C(c2ccccc2)n2nnnc2N1 (configuration not stated) | 2650
32 | Fc1ccc(/C=N/n2c(COc3ccccc3)n[nH]c2=S)cc1 | 3650
33 | CCOC(=O)C1CCN(Cc2nnc(-c3cccc(Br)c3)o2)CC1 | 3660
34 | CC1(C(=O)Nc2ccccc2Br)CCN1C(=O)CC1CC1 (configuration not stated) | 4640
35 | Cc1ccc2nc(-c3ccco3)c(Cc3cccc(Cl)c3)n2c1 | 4970
36 | CCOc1ccccc1N=C1NC(=O)CS1 | 23300 (active)
37 | O=C(Oc1ccccc1)c1ccc2nccnc2c1 | 16700 (active)
38 | Nc1ncnc2c1ncn2[C@@H]1O[C@H](C(=O)N2CCCN(Cc3ccccc3F)CC2)[C@@H](O)[C@H]1O | 5460
39 | Cn1c(=O)cc(OCCCC(=O)N2CCN(c3ccccn3)CC2)c2ccccc21 | 19100 (active)
40 | CCOC(=O)C1(C)CCCN(C(=O)c2ccc(F)c(Cl)c2)C1 (configuration not stated) | 3580
41 | CCOc1ccccc1N1C(=O)CC(Sc2nccc(C)n2)C1=O (configuration not stated) | 4180
42 | COc1ccc(S(=O)(=O)NCc2ccc(C(=O)N(C)Cc3ccco3)cc2)cc1 | 10900
43 | O=C1OC(OC(=O)c2ccccc2Br)C(N2CCOCC2)=C1Cl (configuration not stated) | 6700
44 | CC(C)CNS(=O)(=O)c1ccc(OCC(=O)Nc2ccc3c(c2)OCO3)c(Cl)c1 | 16300 (active)
45 | Cc1cccc(CNC(=O)c2sc(=O)n(Cc3ccccc3C)c2C)c1 | 4210
46 | COc1cc(C2C(C(=O)Nc3ccccc3OC)=C(C)Nc3ncnn32)ccc1O (configuration not stated) | 6420
47 | Cc1ccc(N=Cc2c(O)n(-c3nccs3)c(=O)c3ccccc23)c(C)c1 | 2410
48 | O=C(Nc1ccccc1-c1ccccc1)c1cccs1 | 4880
49 | CCn1c(SCC(=O)NC2CC2)nnc1-c1ccncc1 | 4270
50 | O=S1(=O)CC(N2CCN(Cc3ccccc3F)CC2)CN1Cc1cn(Cc2cccc(C(F)(F)F)c2)nn1 (configuration not stated) | 4150

Row | Structure (SMILES) | fluorescence intensity
51 | NC(=O)CSC1=Nc2ccccc2C2=NC(CCC(=O)NCc3ccc(F)cc3)C(=O)N12 (configuration not stated) | 3100
52 | COCCN1C(=O)N(c2ccc(Cl)cc2)C(=O)C1CC(=O)Nc1cc(OC)cc(OC)c1 (configuration not stated) | 3750
53 | CC(=O)c1cccc(-c2cnc3c(NC=O)cc(-c4ccc(N5CCN(C)CC5)cc4)cn23)c1 | 3240
54 | Cc1sc(NC(=S)NC(=O)c2cccs2)nc1-c1ccc(CC(C)C)cc1 | 19900 (active)
55 | c1ccc2[nH]c(-c3nc4ccccc4[nH]3)nc2c1 | 16500 (active)
56 | CCCNC(=O)c1cc(C2CCCN(C(=O)c3ccc4c(c3)CCO4)C2)on1 (configuration not stated) | 3960
57 | COc1cccc(NC(=O)Nc2ccc(F)cc2)c1 | 3940
58 | CCOC(=O)c1cccc(NC(=O)CCn2nnc3ccccc32)c1 | 4180
59 | CC1(C(=O)OCC(=O)Nc2ncc(Cl)cc2Cl)CC1(Cl)Cl (configuration not stated) | 4330
60 | Cc1ccc(-c2noc(CC(c3ccccc3)c3ccccc3)n2)cc1 | 4240
61 | COc1ccc(C(=O)N2CCCN(C)CC2)c(OC)c1 | 4060
62 | COc1ccc(/C=C/C(=O)c2c(O)cc(OC)cc2OC)cc1 | 5700
63 | COc1ccc2oc(=N)c(C(=O)Nc3ccc(Br)cc3)cc2c1 | 2900
64 | CCc1nc2c(OCCOc3ccccc3)cccn2c1N(C)C(=O)c1ccccc1F | 3430
65 | Cc1cccc(OCc2nnc(SCn3nnc4ccccc4c3=O)o2)c1 | 4060
66 | COc1ccc(OC)c(S(=O)(=O)NCCC(C)C)c1 | 4230
67 | OCCC1CN(Cc2ccc3nsnc3c2)CCN1C1CCCCC1 (configuration not stated) | 2180
68 | CC1CCCN(S(=O)(=O)c2ccc(-c3ccc(=O)[nH]n3)o2)C1 (configuration not stated) | 5950
69 | CC(=O)N1Cc2cc(C(=O)NCc3cccc(F)c3)nc(-c3cccc(C4=CCCC4)c3)c2[C@H]1CCO | 5550
70 | CCOC(=O)c1cc(NC(=O)c2ccc(Cl)cc2)c(=O)oc1-c1ccccc1 | 5720
71 | Cc1nn(Cc2ccccc2)c(C)c1C(=O)NCCCN1CCCC1=O | 3680
72 | CC(C)(C)C1C/C(=C/c2ccco2)C(=O)/C(=C/c2ccco2)C1 (configuration not stated) | 3920
73 | COc1ccccc1N1CCN(S(=O)(=O)c2ccc3c(c2)NC(=O)CS3)CC1 | 5880
74 | O=c1c2ccccc2oc2nc3n(c(=O)c12)CCCS3 | 10300
75 | CCCCNC(=O)C[C@@H]1C[C@@]2(C(=O)OCC)CCC=C2N(Cc2cccc3ccccc23)C1=O | 5990

Row | Structure (SMILES) | fluorescence intensity
76 | COC(=O)c1ccccc1NC(=O)C1CCN(S(=O)(=O)c2cc(OC)ccc2OC)CC1 | 16400 (active)
77 | CCOC(=O)C1CCN(C(c2cc3cc(C)cc(C)c3[nH]c2=O)c2nnnn2C2CCCCC2)CC1 (configuration not stated) | 11300
78 | CCCC1NC(=S)NC(C)=C1C(C)=O (configuration not stated) | 4600
79 | NC(=O)COC(=O)c1cc(S(=O)(=O)N2CCN(c3ccccc3)CC2)ccc1Cl | 2210
80 | CCOc1ccc(NC(=O)c2ccc(NC(=O)C3CCCO3)cc2)cc1 (configuration not stated) | 5940
81 | CCCNC(=O)C1(C)CCCN(C(=O)c2oc3ccccc3c2C)C1 (configuration not stated) | 3630
82 | C=CCNC(=O)c1cc2nc(C3CC3)cc(C(F)F)n2n1 | 17500 (active)
83 | CC(C)(C)c1nnc(N/N=C/c2ccc(O)cc2)n(N)c1=O | 9530
84 | CCc1ccc(C(=O)COC(=O)c2ccco2)cc1 | 5070
85 | O=C(Nc1ccc(N2CCOCC2)cc1)c1cccc2c(-c3ccc(F)c(F)c3)coc12 | 3990
86 | COc1ccc(-n2ncc3c(SCC(=O)NNC(C)=O)ncnc32)cc1 | 3990
87 | CCOC(=O)c1cc2c(ccn2C)n1CC(=O)N1CCC(C)CC1 | 4040
88 | CC(C)(C)C(=O)N(Cc1ccccc1)c1ccccn1 | 4430
89 | CC1(C(=O)O)CCN1C(=O)/C=C/c1ccccc1 (configuration not stated) | 3910
90 | CC(=O)c1ccc(S(=O)(=O)N2CCN(c3nc4c(C)c(C)ccc4cc3C#N)CC2)cc1 | 13000
91 | Cc1ccn(CC(=O)NC2CCCN(Cc3ccccc3F)C2)n1 (configuration not stated) | 3870
92 | COc1ccc(CN2CN(C3CCCC3)CSC2=S)cc1 | 3230
93 | OC[C@H]1O[C@@H](c2nc(-c3nc(-c4ccc(F)cc4)no3)cs2)[C@H](O)[C@@H](O)[C@H]1O | 4000
94 | O=c1c2ccccc2nnn1CSc1nnnn1-c1ccccc1 | 16800 (active)
95 | Cc1c(C=O)c2ccccn2c1C(=O)c1ccncc1 | 20400 (active)
96 | CN(CC(=O)Nc1ccccc1Cl)C(=O)COc1cccc2c1OC(C)(C)C2 | 5770
97 | COCCNC(=S)Nc1cc(S(=O)(=O)N2CCOCC2)ccc1N1CCCCC1 | 3390
